# Assay results taken from PubChem BioAssay AID1851 (National Center for Advancing Translational Sciences (NCATS), 2009).
# Screen size: about 16,000 compounds; about 5,100 (32%) were called active. Inconclusive results (about 25%) are left out. This is one part of the list. Unmarked numbers belong to inactive results. The call rests on the fitted dose curve; in most records, active means well fitted curve in the direction sought with a large enough effect; inconclusive means small, poorly fitted or top-dose-only effect, or effect the other way; inactive means no such curve, though single readings can be large or run the other way.
# Target: Cytochrome P450 3A4 (Homo sapiens) (UniProt P08684)
# Assay: Cytochrome panel assay with activity outcomes
# Conditions: recombinant CYP, pro-luciferin dealkylation, luminescence, p450-cyp3a4; series mostly up to 57.1 µM; activity, negative = inhibition: at the top concentration
# On the % scale 0 is the no-effect control and ±100 the full control effect.
# Chain of Cytochrome P450 3A4 (Homo sapiens) (P08684 whole entry, looked up): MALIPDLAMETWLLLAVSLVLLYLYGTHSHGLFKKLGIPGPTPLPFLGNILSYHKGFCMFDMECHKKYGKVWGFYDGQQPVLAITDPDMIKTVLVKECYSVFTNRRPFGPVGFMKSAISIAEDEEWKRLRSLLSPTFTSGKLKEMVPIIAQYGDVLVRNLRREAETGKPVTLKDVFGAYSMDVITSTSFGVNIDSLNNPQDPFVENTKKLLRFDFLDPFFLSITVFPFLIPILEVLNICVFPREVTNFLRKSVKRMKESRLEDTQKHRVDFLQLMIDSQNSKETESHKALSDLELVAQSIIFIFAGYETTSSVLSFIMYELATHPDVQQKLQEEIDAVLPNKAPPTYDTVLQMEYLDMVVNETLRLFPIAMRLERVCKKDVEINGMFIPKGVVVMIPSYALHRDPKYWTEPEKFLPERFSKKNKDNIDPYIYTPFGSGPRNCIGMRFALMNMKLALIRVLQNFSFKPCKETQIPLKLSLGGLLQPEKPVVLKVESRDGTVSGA
SMILES,"activity, negative = inhibition",AC50
COCC(=O)N1CCC2(CCN(Cc3ccccc3)CC2)CC1,–,inactive
CC(C)(S)[C@H](N)C(=O)O,-0.648% [at 11.4 µM],–
Nc1nc(Cl)cc(N2CCC(c3cc(-c4ccc(Cl)cc4Cl)n[nH]3)CC2)n1,–,20 µM (active)
c1ccc(Cn2c(CN3CCCC3)nc3ccccc32)cc1,-12.3% [at 2.29 µM],–
ClC(Cl)(Cl)C(N1CCN(c2ccccc2)CC1)N1CCN(c2ccccc2)CC1,-3.89% [at 11.4 µM],–
COc1ncc2nc(-c3cccs3)c(=O)n(Cc3ccc(F)cc3)c2n1,–,3.16 µM (active)
CN1CCN(c2nc(-c3ccccc3)cc(C(F)(F)F)n2)CC1,-3.68%,–
O=C(O)c1c[nH]c2c(ccc3[nH]cc(C(=O)O)c(=O)c32)c1=O,-16.3% [at 11.4 µM],–
Oc1ccc(-c2[nH]ncc2-c2ccc(Cl)cc2)c(O)c1,–,0.562 µM (active)
COC(=O)c1[nH]c2cccc(OC)c2c1NC(=O)CN(C)CC1OCCO1,-7.49%,–
CO/N=C(/CNC(=O)c1cccc(Cl)c1)c1ccc(Cl)cc1,-6.99% [at 2.29 µM],–
Cn1cnc([N+](=O)[O-])c1Sc1nc(N)nc2c1ncn2[C@H]1C[C@H](O)[C@@H](CO)O1,-4.33% [at 11.4 µM],–
CC(C)OC(=O)c1nnn(-c2nonc2N)c1CSc1ccccn1,–,0.398 µM (active)
CC(C)(C)C(=O)[C@H]([C@@H](c1ccccc1)N1CCOCC1)N1CCOCC1,–,2.51 µM (active)
NC(N)=Nc1ccc(Cl)cc1,-4.16%,–
N#[N+]c1ccc(Nc2ccccc2)cc1,-10.9% [at 11.4 µM],–
COc1ccc(-c2oc3ccccc3c(=O)c2OC(=O)c2ccc(C)cc2)cc1,2.5%,–
C[C@H](c1ccccc1)N1C(=O)[C@H]2[C@@H]3[C@H](O)[C@H](O)CC(=O)[C@H]3CC[C@H]2C1=O,-18.1% [at 11.4 µM],–
CC(=O)Nc1ccc2nc(C3CCCCC3)[nH]c2c1,-26.6%,–
Cc1ccc2nc(SCc3nc4c(cnn4-c4ccccc4)c(=O)[nH]3)[nH]c2c1,–,10 µM (active)
Cc1cccc(N2CCN(C(=O)CSCc3c(C)noc3C)CC2)c1C,–,3.98 µM (active)
CC(CO)(CO)Nc1ncnc2ccccc12,4.84% [at 11.4 µM],–
CC(C)c1nnc(-c2ccc(Cl)cc2)c(N(C)C)n1,-7.47% [at 2.29 µM],–
CC(=O)Nc1cccc(N2C(=O)CCC2=O)c1,-4.58%,–

SMILES,"activity, negative = inhibition",AC50
O=C(O)CCCc1ccc2ccc3ccccc3c2c1,-10% [at 11.4 µM],–
CN(Cc1ccco1)c1nc(-c2ccc3c(c2)OCO3)nc2ccccc12,–,1.58 µM (active)
Cc1cccc(Cn2ncc(Cl)c(Cl)c2=O)c1,–,14.1 µM (active)
Cc1c(NC(=O)CSc2nnnn2C)c(=O)n(-c2ccccc2)n1C,-2.31% [at 2.29 µM],–
N#Cc1cccc(NC(=O)N2CC[C@@]3(CCCN(C(=O)c4cccc(F)c4)C3)C2)c1,–,10 µM (active)
Nc1nc2c(nc(Br)n2[C@@H]2O[C@H]3COP(=O)(O)O[C@@H]3[C@H]2O)c(=O)[nH]1,-9.7%,–
O=C(COc1ccccc1C(=O)N/N=C\c1ccc(O)c(O)c1)N/N=C/c1ccc(O)c(O)c1,12.4% [at 2.29 µM],–
NC(=O)c1ccc[n+](CC(=O)OCCC23CC4CC(CC(C4)C2)C3)c1,-1.21% [at 2.29 µM],–
CCCCCC(=O)N1CCCC(c2nc(-c3ccc(OC)cc3)no2)C1 (stereo not given),–,7.08 µM (active)
COC(=O)CNC(c1ccccc1Cl)c1cc(Br)ccc1NC(=O)CCN1CCOCC1 (stereo not given),–,3.55 µM (active)
Cn1c(=O)c2[nH]c(CCCCc3nc4ccccc4[nH]3)nc2n(C)c1=O,-19% [at 11.4 µM],–
C/C(=N\NC(=S)Nc1cccc(C)c1)c1ccccc1,–,8.91 µM (active)
Cc1ccc(S(=O)(=O)c2nc(S(=O)(=O)c3ccc(C)cc3)c(NCc3ccco3)s2)cc1,–,3.55 µM (active)
CC(=O)Nc1ccc(S(=O)(=O)NCC2CCC(C(=O)N3CCN(c4ccccn4)CC3)CC2)cc1 (stereo not given),–,12.6 µM (active)
C/C(CCN1CCCc2nc(C)c(C)cc21)=N\O[C@@H](C)c1cn([C@H](CO)Cc2ccccc2)nn1,–,2 µM (active)
CC(C(=O)NC1CCCC1)N(C(=O)c1snc(C(N)=O)c1N)c1ccc2c(c1)OCCO2 (stereo not given),–,3.55 µM (active)
COc1ccc(Oc2ncc3nc(-c4cccs4)c(=O)n(Cc4cccc(OC)c4)c3n2)cc1,–,3.98 µM (active)
CCN(CC)CCOc1ccc(Cc2ccccc2)cc1,4.64%,–
CN(Cc1cc(Cl)cc(Cl)c1O)Cc1c(O)ccc2ccccc12,-29.5% [at 11.4 µM],–
Nc1nc2c(nc(Br)n2[C@@H]2O[C@H]3COP(=O)(O)O[C@H]3[C@@H]2O)c(=O)[nH]1,-11.4%,–
C/C(Cn1nc([N+](=O)[O-])cc1C)=N\NC(=O)c1ccc(O)cc1O,-3.84% [at 2.29 µM],–
COc1ccc(-c2cc([C@H](O)[C@@H]3CCCCN3)c3ccccc3n2)cc1,-6.63% [at 11.4 µM],–
O=C(O)C1CCN(c2ncccn2)CC1,-12.1%,–
C[N+](C)(N)Cc1csc(-c2ccc(Cl)cc2)n1,-0.841% [at 11.4 µM],–

SMILES,"activity, negative = inhibition",AC50
O=c1c([N+](=O)[O-])cc(C(F)(F)F)cn1Cc1c(Cl)cccc1Cl,–,14.1 µM (active)
Oc1c(Br)cc(Br)cc1CN(Cc1cc(Br)cc(Br)c1O)C1CCCCC1,-22.2% [at 11.4 µM],–
CN(C)c1ccc(-c2nc(NCCc3cnc[nH]3)c3ccccc3n2)cc1,–,2.51 µM (active)
Cc1ccc(CNC(=O)C2CC(c3ccccc3[N+](=O)[O-])=NO2)cc1 (stereo not given),-29.5% [at 2.29 µM],–
N#Cc1cccc(-c2cncnc2NCc2cccnc2)c1,–,1.26 µM (active)
COc1ccc2[nH]c(=O)c(CN(CCc3ccccc3)C(C)=O)cc2c1,–,17.8 µM (active)
CC(CC(=O)O)CC(=O)Nc1ccc(S(N)(=O)=O)cc1 (stereo not given),-4.05% [at 2.29 µM],–
COc1cccc(C(CC(=O)Nc2cccc3ccccc23)NC(=O)c2ccccc2)c1 (stereo not given),–,2.24 µM (active)
Cc1cnc(CNc2ncncc2-c2ccc(N(C)C)cc2)cn1,–,2 µM (active)
Cn1cccc1C(=O)C(=O)Nc1cccc(Cl)c1Cl,-26.2%,–
COc1ccc2[nH]cc(CCNc3ncncc3-c3c(C)noc3C)c2c1,–,0.794 µM (active)
N#C/C(=C\c1ccc(O)c(O)c1)C(=O)NCc1ccccc1,–,15.8 µM (active)
Cc1c(Cl)cccc1NC(=O)c1ccc(-n2ccnc2)nc1,–,0.0398 µM (active)
FC(F)(F)c1ccccc1-c1ccc2ncnc(NC3CCNCC3)c2c1,-26.8%,–
CCOC(=O)c1nc2sc(C)c(C)c2c(=O)[nH]1,-5.37%,–
C=CC1=C(C)C2=Cc3c(C=C)c(C)c4[n]3[Sn+2][n]3c(c(C)c(CCC(=O)O)c3=CC3=NC(=C4)C(C)=C3CCC(=O)O)=CC1=N2,-13.5%,–
Cc1ccc(S(=O)(=O)N[C@H](CO)C(=O)O)cc1,-3.82% [at 11.4 µM],–
O=S(=O)(NCc1cc(-c2ccccc2Cl)no1)c1ccccc1,-24.6%,–
C/C(=N/O)[C@@H]1C[C@H](CC(=O)O)C1(C)C,-25.4% [at 11.4 µM],–
CN(C)c1ccc(-c2nc3n(n2)C(c2cccnc2)C2=C(CC(C)(C)CC2=O)N3)cc1 (stereo not given),–,2.24 µM (active)
CN(C)Cc1ccccc1-c1cncnc1NC1CC1,–,12.6 µM (active)
O=C(Cn1cnc([N+](=O)[O-])c1)NCc1ccc(F)cc1,7.55%,–
COc1ccc(OC)c(NC(=O)[C@H]2CC=CC[C@H]2C(=O)O)c1,-12%,–
CCn1c(SCC(=O)N2CCN(S(=O)(=O)c3ccccc3)CC2)nnc1-c1cccs1,–,1.12 µM (active)

SMILES,"activity, negative = inhibition",AC50
N#Cc1c(-c2ccc(Cl)cc2)nc2n(c1=O)CCCS2,-15.8%,–
O=C(Nc1ccccc1)N1CC2(CCN(C(=O)c3ccco3)CC2)C1,22.3%,–
COCCNC(=O)CCn1nc(-c2ccc(Cl)cc2)ccc1=O,-26.5%,–
Cc1ccc(N=Nc2c(O)ccc3cc(S(=O)(=O)O)ccc23)cc1,-19% [at 11.4 µM],–
N#CCCn1c(=O)c(-c2ccc(F)cc2)nc2cnc(N3CCOCC3)nc21,-13%,–
CN(C)C(=O)c1ccc(-c2cncnc2NC2CCNCC2)cc1,-16%,–
O=C(CN1C(=O)c2cccc3cccc(c23)C1=O)N1CCCCCC1,–,10 µM (active)
O=C(O)[C@@H]1CCCN1,-4.77% [at 11.4 µM],–
[O-][N+](CCO)(CCO)c1ncnc2nc[nH]c12,-0.379% [at 11.4 µM],–
CCn1c(C)nc2cc(S(=O)(=O)C(F)F)ccc21,9.09% [at 11.4 µM],–
CC(C)Oc1ccc(CNC(=O)CC(c2ccccc2)c2cc(Cl)ccc2O)cc1 (stereo not given),–,10 µM (active)
Cc1c(NC(=O)C(C)N2C(=O)c3ccccc3C2=O)c(=O)n(-c2ccccc2)n1C (stereo not given),-4.89%,–
O=C1c2ccccc2-c2ccc(N(Cc3ccc(Br)cc3)Cc3ccc(Br)cc3)cc21,3.02% [at 11.4 µM],–
N.N.O=C(O)C1(C(=O)O)CCC1.[Pt],–,39.8 µM (active)
C/C(=N\NC(=O)CC1N=C(Cc2ccccc2)NNC1=O)c1ccc(Cl)cc1Cl (stereo not given),–,1.26 µM (active)
COc1ccc(CCCC(=O)NC2CCCCC2)cc1,–,20 µM (active)
CN1CCC(=NNC(=O)CSCc2ccccc2)CC1,–,17.8 µM (active)
COc1ccc2c3c([nH]c2c1)[C@H]1C[C@@H]2[C@@H](C[C@@H](O)[C@H](OC)[C@H]2C(=O)O)CN1CC3,-4.43% [at 11.4 µM],–
O=C1c2ccccc2C(=O)N1CCCSc1ccccc1,-16.6% [at 11.4 µM],–
CN(C)/C=C/C(=O)c1ccc(Cl)cc1,–,inactive
CC1(C)CCC(NC(=O)[C@H](N)CCC(=O)O)CC1,-1.71%,–
Cc1cc(N)n(-c2ccc3ccccc3c2)n1,–,28.2 µM (active)
c1ccc(CNc2ccnc(-c3ccc4c(c3)OCO4)n2)cc1,–,0.794 µM (active)
